# In the supplement of paper PMC5662767:
# System: Drosophila S2 cl14 SmoIP sensor cells
# Assay: normalized SmoIP GFP fluorescence (untreated unstimulated = 0%, untreated Hh-stimulated = 100%); higher = more Smo activation sensor fluorescence
# Conditions: compound concentration: 2 uM, 24 h
# [1] = stimulation: Hh conditioned medium (+Hh)
# [2] = stimulation: mock conditioned medium (-Hh)
# 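Also: flow cytometry read-out as median GFP intensity of gated cells, compounds added 30 min before Hh-conditioned or mock medium, mock-treated cells serving as unstimulated baseline.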
Compound,normalized SmoIP GFP fluorescence [1] [%],normalized SmoIP GFP fluorescence [2] [%]
Fc1cc(-c2cccc3ncc(-c4cnn(C5CCNCC5)c4)nc23)cc(F)c1CN1CCOCC1,145,-4.08
COC1CCN(C(=O)c2cc(Cc3n[nH]c(=O)c4ccccc34)ccc2F)CC1,103,-3.5
CCCC(=O)OCOC(=O)C1=C(C)NC(C)=C(C(=O)OC)C1c1cccc(Cl)c1Cl (centres undefined) [cleviprex-clevidipine],119,-12.9
N#CC[C@H](C1CCCC1)n1cc(-c2ncnc3[nH]ccc23)cn1,112,1.03
COc1cc2c(cc1Cc1cccc(Cl)c1F)c(=O)c(C(=O)O)cn2[C@H](CO)C(C)C [Elvitegravir],143,-9.22
Nc1nc(N)c(N=O)c(OCC2CCCCC2)n1,139,12.5
O=C(NNc1ccccc1)c1ccncc1,105,-2.71
COC(=O)c1ccc2c(c1)NC(=O)/C2=C(\Nc1ccc(N(C)C(=O)CN2CCN(C)CC2)cc1)c1ccccc1,108,7.92
Cc1cccc(-c2[nH]c(C(C)(C)C)nc2-c2ccc3c(c2)OCO3)n1,133,-6.97
COc1cc2nc(N3CCCN(C)CC3)nc(NC3CCN(Cc4ccccc4)CC3)c2cc1OC,109,1.61
OCc1ccc(-c2ccc(-c3ccc(CO)s3)o2)s1,111,-2.08
CC1(C)CCC(CN2CCN(c3ccc(C(=O)NS(=O)(=O)c4ccc(NCC5CCOCC5)c([N+](=O)[O-])c4)c(Oc4cnc5[nH]ccc5c4)c3)CC2)=C(c2ccc(Cl)cc2)C1,104,-2.82
COC(=O)N[C@H](C(=O)N1CCC[C@H]1c1ncc(-c2ccc(-c3ccc(-c4cnc([C@@H]5CCCN5C(=O)[C@@H](NC(=O)OC)C(C)C)[nH]4)cc3)cc2)[nH]1)C(C)C,112,7.39
Nc1cc(C(F)(F)F)c(-c2cc(N3CCOCC3)nc(N3CCOCC3)n2)cn1,68,-8.9
Cc1nc(NC(=O)N2CCC[C@H]2C(N)=O)sc1-c1ccnc(C(C)(C)C(F)(F)F)c1,102,-1.23
NC(=O)c1noc([C@H](CCCC2CCCCC2)CC(=O)NO)n1,126,-6.97
O=C(COc1cccc2c(=O)[nH]ccc12)c1ccccc1,139,0.334
